Activity calls are given as the source filed them. The calls were made as follows: active = hit-call score of the fitted dose curve at least 0.9, where 1 is the maximum; inactive = score below 0.9.
Key:
[1] = APR_HepG2_CellCycleArrest_24hr: Apredica 24-hour HepG2 Assay for Cell Cycle Arrest (AID 2282905); conditions: imaging, actives raise or lower the signal;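 also: cell cycle arrest scored as ratio of 2N to 4N nuclear DNA content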
Summary of the method: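 After 24 h exposure at 0.39–200 uM in 0.5% DMSO, fixed cells received Hoechst 33342 staining. Imaging quantified per-nucleus DNA content; gain or loss fitted against DMSO controls.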

[2] = APR_HepG2_NuclearSize_24hr: Apredica 24-hour HepG2 Assay for Nuclear Size (AID 2282907); conditions: high-content imaging, actives raise or lower the signal
Summary of the method: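 Nuclear size from Hoechst 33342-stained, formaldehyde-fixed HepG2 nuclei imaged by high-content microscopy, after 24 h dosing at ten concentrations from 0.39 to 200 uM in 0.5% DMSO; gain or loss relative to DMSO baseline.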

[3] = APR_HepG2_CellLoss_24hr: Apredica 24-hour HepG2 Assay for Cell Loss (AID 2282908); conditions: high-content imaging;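 as to AC50: fit in both directions so a hit may be cell loss or gain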
Summary of the method: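 Nuclei stained with Hoechst 33342 after formaldehyde fixation (3.7%) were imaged at 20x to count cells. Exposure lasted 24 hr, at ten concentrations from 0.39 to 200 uM in duplicate, with 0.5% v/v DMSO. Fit bidirectional, relative to DMSO.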

[4] = APR_HepG2_MicrotubuleCSK_24hr: Apredica 24-hour HepG2 Assay for Microtubule CSK Stabilty (AID 2282909); conditions: HepG2 microtubule cytoskeleton imaging, actives raise or lower the signal
Summary of the method: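 Fixed HepG2 cells were stained for alpha-tubulin and imaged after 24 hr exposure to ten concentrations spanning 0.39–200 uM in 0.5% DMSO. Signal change was fitted in both directions relative to DMSO; taxol was the positive control.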

[5] = APR_HepG2_MitoticArrest_24hr: Apredica 24-hour HepG2 Assay for Mitotic Arrest (AID 2282910); conditions: high-content imaging, actives raise or lower the signal
Summary of the method: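 High-content imaging of fixed HepG2 cells labeled with Hoechst 33342 and anti-phospho-histone H3, after 24 h treatment. Ten concentrations 0.39 to 200 uM in duplicate, final DMSO 0.5%; changes fitted both directions relative to DMSO.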

[6] = APR_HepG2_MitoMembPot_24hr: Apredica 24-hour HepG2 Assay for Mitochondrial Membrane Potential (AID 2282911); conditions: imaging, actives raise or lower the signal
Summary of the method: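 HepG2 cells exposed 24 h to 0.39–200 uM compounds in duplicate, 0.5% v/v DMSO final. MitoTracker Red CMXRos 250 nM loaded 30 min before formaldehyde fixation; high-content imaging at 20x, bidirectional fit versus DMSO.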

[7] = APR_HepG2_MitoMass_24hr: Apredica 24-hour HepG2 Assay for Mitochondrial Mass (AID 2282912); conditions: high-content imaging, actives raise or lower the signal
Summary of the method: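 Endpoint is MitoTracker Red CMXRos (250 nM, 30 min, pre-fixation) intensity from 20x high-content imaging, nuclei located by Hoechst. Human HepG2 cells received ten concentrations from 0.39 to 200 uM in 0.5% DMSO for 24 hr, duplicate wells. Bidirectional fit relative to DMSO.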

[8] = APR_HepG2_p53Act_24hr: Apredica 24-hour HepG2 Assay for p53 Activation (AID 2282913); conditions: high-content imaging, actives raise or lower the signal;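 also: p53 protein immunofluorescence averaged per cell in HepG2 with Hoechst nuclei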
Summary of the method: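 HepG2 cells exposed 24 h to compounds at 0.39–200 uM in duplicate, 0.5% v/v DMSO final; fixed, permeabilized, stained with anti-p53 antibody and Hoechst 33342; fluorescence imaging; bidirectional curve fit versus DMSO.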

[9] = APR_HepG2_CellCycleArrest_72hr: Apredica 72-hour HepG2 Assay for Cell Cycle Arrest (AID 2282914); conditions: high-content imaging, actives raise or lower the signal
Summary of the method: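 HepG2 cells exposed 72 h in duplicate to 0.39–200 uM compound, 0.5% DMSO final. Formaldehyde-fixed, Hoechst 33342-stained nuclei imaged at 20x, six fields per well; DNA content per valid cell quantified by cell-cycle image analysis, bidirectional fit versus DMSO.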

[10] = APR_HepG2_CellLoss_72hr: Apredica 72-hour HepG2 Assay for Cell Loss (AID 2282915); conditions: high-content imaging
Summary of the method: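 Cell number comes from Hoechst 33342-labelled nuclei, imaged at 20x after 3.7% formaldehyde fixation. Dosing was 0.39–200 uM, ten concentrations in duplicate, 0.5% DMSO final, for 72 h. Bidirectional fit relative to DMSO baseline.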

Measured: AC50

O=c1c(-c2ccc(O)cc2)coc2cc(O)cc(O)c12
inactive: [2] | [4] | [5] | [7]
active: [1] 43.1 µM | [3] 32.6 µM | [6] 78.9 µM | [8] 70.7 µM | [9] 47.4 µM | [10] 42.9 µM

OCCO
inactive: [1] | [2] | [3] | [4] | [5] | [6] | [7] | [8] | [9] | [10]

Clc1ccccc1C(c1ccccc1)(c1ccccc1)n1ccnc1
active: [2] 72.3 µM | [3] 20.3 µM | [4] 30.7 µM | [5] 31.6 µM | [9] 13.8 µM | [10] 18.9 µM
inactive: [1] | [6] | [7] | [8]

CC[C@H](NC(=O)c1cc(F)ccc1NS(=O)(=O)c1cccc2cccnc12)c1ccccc1
inactive: [1] | [2] | [3] | [4] | [5] | [7] | [8] | [9]
active: [6] 105 µM | [10] 78.4 µM

CC[C@@H]1C[C@H](N(Cc2cc(C(F)(F)F)cc(C(F)(F)F)c2)C(C)=O)c2cc(C(F)(F)F)ccc2N1C(=O)OC(C)C
inactive: [1] | [2] | [3] | [4] | [5] | [7] | [8] | [9] | [10]
active: [6] 0.0358 µM

CC(O)CC(C)(C)O (stereo not drawn)
inactive: [1] | [2] | [3] | [4] | [5] | [6] | [7] | [8] | [9]
active: [10] 70.6 µM

Cc1c2ccccc2c(C)c2c1ccc1ccccc12
inactive: [7]
active: [1] 44.6 µM | [2] 77.3 µM | [3] 56.1 µM | [4] 74.5 µM | [5] 49.3 µM | [6] 95.7 µM | [8] 0.069 µM | [9] 6.16 µM | [10] 40.3 µM

O=C1O[C@H]([C@@H](O)CO)C(O)=C1O
inactive: [1] | [2] | [3] | [4] | [5] | [6] | [7] | [8] | [9]
active: [10] 16.1 µM

CCCCOC(=O)c1ccc(O)cc1
inactive: [1] | [2] | [3] | [4] | [5] | [6] | [8] | [9] | [10]

c1ccc2ccccc2c1
active: [9] 0.0357 µM | [10] 0.0736 µM
inactive: [1] | [2] | [3] | [4] | [5] | [6] | [7] | [8]

CCCCOC(=O)CC(CC(=O)OCCCC)(OC(C)=O)C(=O)OCCCC
active: [3] 27.7 µM | [6] 70.8 µM | [8] 53.9 µM | [10] 42.5 µM
inactive: [1] | [2] | [4] | [5] | [9]

NCc1cccc(C2CCN(C(=O)c3ccc(C#Cc4ccccc4F)o3)CC2)c1
inactive: [1] | [2] | [7] | [9]
active: [3] 17.7 µM | [4] 61.3 µM | [5] 18.6 µM | [6] 18.4 µM | [8] 16.4 µM | [10] 15.5 µM

CCN(Cc1cccc(S(=O)(=O)O)c1)c1ccc(C(=C2C=CC(=[N+](CC)Cc3cccc(S(=O)(=O)O)c3)C=C2)c2ccccc2S(=O)(=O)[O-])cc1
inactive: [1] | [2] | [3] | [4] | [5] | [6] | [7] | [8] | [9] | [10]

CCN(Cc1cccnc1)C(=O)c1cccc(Cl)c1[C@]1(C)C(=O)N(Cc2ccc(OC)cc2OC)c2ccc(Cl)cc21
inactive: [1] | [2] | [3] | [4] | [5] | [7] | [8] | [9]
active: [6] 50.3 µM | [10] 14.4 µM

CCCCCCCCCCCO
active: [3] 103 µM | [5] 104 µM | [6] 110 µM | [8] 107 µM | [10] 107 µM
inactive: [1] | [2] | [4] | [7] | [9]

O=C(O)Cn1c(=O)n(Cc2ccc(Br)cc2F)c(=O)c2ccc(Cl)cc21
inactive: [1] | [2] | [3] | [4] | [5] | [6] | [7] | [8] | [9] | [10]

O=c1[nH]sc2ccccc12
active: [3] 29 µM | [4] 38.2 µM | [5] 13.5 µM | [7] 15.7 µM | [8] 29.3 µM | [9] 21.4 µM | [10] 18.1 µM
inactive: [1] | [2] | [6]

c1ccc2n[nH]nc2c1
inactive: [1] | [2] | [3] | [4] | [5] | [6] | [7] | [8] | [9] | [10]

Cc1ccc2oc(CN(Cc3ccccc3)C(=O)Nc3c(F)cc(F)cc3F)c(-c3ccc(Cl)cc3)c2c1
inactive: [1] | [2] | [3] | [4] | [5] | [6] | [7] | [8] | [9] | [10]

CC(C)(O)c1ccc(CNC(=O)c2cccnc2Oc2ccc3nonc3c2)cc1
inactive: [1] | [2] | [3] | [4] | [5] | [6] | [7] | [8] | [9] | [10]

Cc1cc(F)ccc1-c1cc(N2CC[C@@H](O)[C@H]2CO)ncc1N(C)C(=O)C(C)(C)c1cc(C(F)(F)F)cc(C(F)(F)F)c1
active: [8] 94 µM | [10] 64.7 µM
inactive: [1] | [2] | [3] | [4] | [5] | [6] | [7] | [9]

O=c1ccc2ccccc2o1
inactive: [1] | [2] | [3] | [4] | [5] | [6] | [7] | [8] | [9] | [10]

CCO[Si](CCCNC(N)=O)(OCC)OCC
inactive: [1] | [2] | [3] | [4] | [5] | [6] | [7] | [8] | [9] | [10]

CN1C(=O)N(c2ccccc2Br)Cc2cnc(Nc3ccc4c(c3)OCC(CO)O4)nc21 (stereo not drawn)
inactive: [2] | [4] | [7]
active: [1] 8.95 µM | [3] 3.7 µM | [5] 2.93 µM | [6] 105 µM | [8] 4 µM | [9] 5.09 µM | [10] 6.32 µM

CN1C(=O)CC[C@H]1c1cccnc1
inactive: [1] | [2] | [3] | [4] | [5] | [6] | [7] | [8] | [9] | [10]

NC(=O)c1nc(-c2cccc(-c3cc(F)ccc3OCC(F)(F)C(F)(F)F)c2)n[nH]1
active: [3] 127 µM | [5] 101 µM | [7] 160 µM | [9] 104 µM | [10] 91.9 µM
inactive: [1] | [2] | [4] | [6] | [8]

Cc1ccc(C(C)C)cc1
inactive: [1] | [2] | [3] | [4] | [5] | [6] | [7] | [8] | [9] | [10]

CCCCCc1ccc(N)cc1
inactive: [1] | [2] | [3] | [4] | [5] | [6] | [7] | [8] | [9] | [10]

Cc1cc2c(cc1C(F)(F)F)N(C(=O)Nc1ccc(Oc3cccnc3C)nc1)CC2
inactive: [2] | [6] | [7] | [9]
active: [1] 2.58 µM | [3] 50.2 µM | [4] 43.6 µM | [5] 56.2 µM | [8] 45.7 µM | [10] 9.35 µM

CO[C@H]1/C=C/O[C@@]2(C)Oc3c(C)c(O)c4c(O)c(c(/C=N/N5CCN(C)CC5)c(O)c4c3C2=O)NC(=O)/C(C)=C\C=C\[C@H](C)[C@H](O)[C@@H](C)[C@@H](O)[C@@H](C)[C@H](OC(C)=O)[C@@H]1C
active: [10] 45.2 µM
inactive: [1] | [2] | [3] | [4] | [5] | [6] | [7] | [8] | [9]

CN(C)c1ccc(C(=C2C=CC(=[N+](C)C)C=C2)c2ccc(N(C)C)cc2)cc1
active: [1] 0.747 µM | [3] 6.05 µM | [4] 22 µM | [5] 4.66 µM | [6] 27.3 µM | [8] 2.93 µM | [9] 0.407 µM | [10] 3.23 µM
inactive: [2] | [7]

O=C1CCC(C2CCCCC2)CC1
inactive: [1] | [2] | [3] | [4] | [5] | [7] | [8] | [9] | [10]
active: [6] 19.8 µM

CCCCCCCCOC(=O)c1cc(O)c(O)c(O)c1
active: [1] 14.8 µM | [3] 90 µM | [4] 171 µM | [5] 50.8 µM | [6] 13.5 µM | [8] 43.3 µM | [9] 8.95 µM | [10] 63.2 µM
inactive: [2] | [7]

COCC(C)OCC(C)OCC(C)O (stereo not drawn)
inactive: [1] | [2] | [3] | [4] | [5] | [6] | [7] | [8] | [9] | [10]

CC1(C)NC(=O)N(c2ccc([N+](=O)[O-])c(C(F)(F)F)c2)C1=O
inactive: [1] | [2] | [3] | [4] | [5] | [6] | [7] | [8] | [9]
active: [10] 38.6 µM

Cc1cn([C@H]2C[C@H](N=[N+]=[N-])[C@@H](CO)O2)c(=O)[nH]c1=O
inactive: [1] | [2] | [3] | [4] | [5] | [6] | [7] | [8] | [10]
active: [9] 46.3 µM

Reference: PubChem BioAssay (EPA / NIEHS)
